EBV gp42 inh – blocks Epstein-Barr virus glycoprotein 42 binding | Fluorescence polarization binding assay, mP read-out | inhibition, % (tested at 21.74 µM) | hit rate 0.42% among 220,000; in the data active = inhibition above about 50%
Target sequence (Q1HVG2 whole entry, looked up): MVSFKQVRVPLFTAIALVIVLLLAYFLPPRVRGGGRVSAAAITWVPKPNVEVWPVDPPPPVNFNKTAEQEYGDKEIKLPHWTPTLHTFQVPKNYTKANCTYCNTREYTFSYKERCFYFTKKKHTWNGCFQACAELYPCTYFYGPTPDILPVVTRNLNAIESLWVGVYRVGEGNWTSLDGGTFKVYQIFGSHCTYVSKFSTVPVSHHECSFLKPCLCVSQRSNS
eIF4H inh – inhibitors of RNA binding by human eIF4H | eIF4H fluorescence polarization binding assay | hit rate 0.94% among 290,000 | inhibition, % at 35 µM;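 also: calls also rest on retests at 20 µM and on dose response follow-up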
MEX-5 binding – C. elegans MEX-5 TCR-2 RNA binding activity | Q9XUB2 | MEX-5/FITC-TCR2 RNA binding, fluorescence polarization; hits give low values | activity score (negative = inhibition of binding), % at 10 µM | hit rate 0.38% among 300,000;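 active = inhibition past about -25% in most replicates, and total fluorescence under double the plate's negative control median, limit read from the data; inconclusive = replicates evenly split on the limit, or fluorescence at least double controls; inactive = too little inhibition in most replicates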
PABP1 MLLE inh – blocks PAM2 peptide binding to the PABP1 MLLE domain. P11940. hit rate 0.36% among 360,000. inhibition, % at 20 µM. AID 588489. GST-MLLE / FITC-PAM2 fluorescence polarization; in the data active = inhibition above about 35%, passing the limit was not always enough
PABP FP inh – PABP-poly(A) binding inhibition | PABP-poly(A) RNA binding, fluorescence polarization | calls only at 35 µM | hit rate 1% among 290,000 | AID 2014;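 also: calls also rest on retests at 20 µM and on dose response follow-up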
Each line names hits and unclear results; the compound was inactive in the other large screens. This is a sample that favours compounds with a hit; in the whole collection about 1.8% have one here. Unless noted, no rule for the calls is given here.

CC(=O)Nc1cccc(/C(C)=N/NC(=O)c2cccc(S(=O)(=O)N3CCCC3)c2)c1	none (no result: EBV gp42 inh, eIF4H inh, MEX-5 binding, PABP FP inh)
Cc1ccc2c(CN3CCCc4ccccc43)cc(=O)oc2c1C	eIF4H inh 34, PABP FP inh active
Cc1ccc(C(=O)Sc2cccccc2=O)cc1	PABP1 MLLE inh 50.1 (no result: EBV gp42 inh)
Cn1c(/C=C/c2ccc([N+](=O)[O-])o2)nc2ccccc2c1=O	eIF4H inh inconclusive, PABP FP inh active
Cc1ccc(/C=C2\Oc3c(ccc(O)c3CN3CCN(C)CC3)C2=O)cc1	eIF4H inh inconclusive, MEX-5 binding inconclusive
O=C(COc1ccccc1)Nc1nnc(S(=O)(=O)N2CCCCC2)s1	none (no result: EBV gp42 inh)
N#Cc1cc2c(=O)n3ccccc3nc2n(Cc2cccnc2)c1=O	none (no result: EBV gp42 inh, eIF4H inh, PABP FP inh)
C=CCOc1cccc(C2C(C(=O)c3ccc(C)o3)=C(O)C(=O)N2c2nccs2)c1 (stereo not drawn)	EBV gp42 inh 179, eIF4H inh inconclusive, MEX-5 binding -49, PABP FP inh inconclusive
COCCNC(=O)C1(C)CCN(C(=O)c2ccc(SC(F)(F)F)cc2)C1 (stereo not drawn)	none (no result: EBV gp42 inh, eIF4H inh, MEX-5 binding, PABP FP inh)
c1cc2c(cc1C1CCCCC1)c1c3n2CCN=C3CCC1	none
CC(=O)Nc1ccc(C(=S)NCC2(N(C)C)CCCCC2)cc1	eIF4H inh active, PABP FP inh active
C[n+]1ccccc1/C=C/c1c(F)cccc1F	PABP FP inh active (no result: EBV gp42 inh)
COc1cc([N+](=O)[O-])cc(/C=N/NC(=O)Cn2cncn2)c1O	none
Cc1ccc(-n2c(C)cc3c2CCCC3=O)cc1	PABP1 MLLE inh 41.6
Clc1ccc(C2Nc3cccc4cccc(c34)N2)cc1	eIF4H inh 86, PABP FP inh active (no result: EBV gp42 inh)
CC1CCCN(CCC(=O)c2ccc(Br)cc2)C1 (stereo not drawn)	none (no result: MEX-5 binding)
O=C(Cn1c(=O)n(Cc2ccco2)c(=O)c2c3c(sc21)CCCCC3)c1ccccc1	eIF4H inh 74.2, PABP FP inh active
c1ccc(COc2cccc(-c3cc4nc(NCCCn5ccnc5)ccn4n3)c2)cc1	none (no result: EBV gp42 inh, eIF4H inh, MEX-5 binding, PABP FP inh)
CN(C)c1cccc2c(S(=O)(=O)NC(=O)[C@H]3O[C@@H](n4cnc5c(N)ncnc54)[C@H](O)[C@@H]3O)cccc12	none (no result: EBV gp42 inh, eIF4H inh, MEX-5 binding, PABP FP inh)
COc1ccc(C(=O)Nc2ccnn2C2CCN(CC3CC=CCC3)CC2)cc1 (stereo not drawn)	none (no result: EBV gp42 inh)
CCN1CCN(Cc2c(O)ccc3c2O/C(=C\c2ccccc2)C3=O)CC1	eIF4H inh inconclusive, MEX-5 binding -34
Cc1ccc(-n2[nH]c(C)c(C=Nc3ccc4[nH]c(=O)[nH]c4c3)c2=O)cc1C	PABP1 MLLE inh 67
CC(NS(=O)(=O)c1cccc(Cl)c1F)[C@H](O)c1ccccc1 (stereo partly drawn)	none (no result: EBV gp42 inh, eIF4H inh, MEX-5 binding, PABP FP inh)
Cc1ccc(C2=N/C(=C/N3CCOCC3)C(=O)O2)cc1	none
CNc1ccc(Br)cc(C(=O)/C=C/c2cccc(Cl)c2Cl)c1=O	PABP FP inh active (no result: MEX-5 binding)
Cc1sc(NC(=O)CCCC(=O)O)c(C(N)=O)c1-c1ccccc1	PABP1 MLLE inh 35
O=c1c2ccccc2sn1-c1ccc(F)cc1	PABP1 MLLE inh 37 (no result: EBV gp42 inh, eIF4H inh, MEX-5 binding, PABP FP inh)
O=C(CSc1ncn(-c2ccccc2)n1)Nc1ccc2c(c1)OCCO2	PABP1 MLLE inh 37
CC(=O)N1CCC2(CC1)C/C(=N\NC(=S)Nc1ccccc1F)c1cc(O)ccc1O2	none
COc1ccc(S(=O)(=O)Nc2ccccc2)cc1	none (no result: EBV gp42 inh, eIF4H inh, PABP FP inh)
Cc1ccc(S(=O)(=O)N2CCCCC2)cc1NCC(=O)Nc1ccc(Br)cc1F	none (no result: EBV gp42 inh, eIF4H inh, MEX-5 binding, PABP FP inh)
COc1ccc([C@@H]2C[C@H]3CN(Cc4ccccc4OC)C(=O)[C@]34CCCN24)cc1C	eIF4H inh 52, PABP FP inh active
COc1ccc(C(=O)CCN2CCC(C)CC2)cc1	PABP1 MLLE inh 44 (no result: EBV gp42 inh)
O=C1NC(=O)/C(=C\c2ccc(Br)o2)S1	none (no result: EBV gp42 inh)
Cc1nnc(N2C(=O)C(O)=C(C(=O)c3ccco3)C2c2ccc(C(C)C)cc2)s1 (stereo not drawn)	EBV gp42 inh 72, eIF4H inh 52, MEX-5 binding -27, PABP FP inh active
C/C=C/C(=O)N1CC2(CC(c3cccc(NC(=O)CC)c3)=NO2)C[C@H]1C(N)=O (stereo partly drawn)	none
N#CC(=Cc1ccnc2ccccc12)c1ccccc1	none (no result: EBV gp42 inh, eIF4H inh, MEX-5 binding, PABP FP inh)
O=c1nc2s/c(=C\c3ccc(-c4ccccc4[N+](=O)[O-])o3)c(=O)n2nc1-c1ccccc1	EBV gp42 inh 176
NC(=S)n1[nH]c(-c2ccc([N+](=O)[O-])cc2)c(N=Nc2ccc(Cl)cc2)c1=O	EBV gp42 inh 92, eIF4H inh inconclusive, PABP FP inh active (no result: MEX-5 binding)
